Key:
Settings in all cases: concentration: 1 μM,replicates: in singlicate; n = 1
[1] = tested on: PIP5K1A
[2] = tested on: PIP5K1C
[3] = tested on: PIP5K2B
[4] = tested on: T1, PIP5K2C
T1 construct: gene PIP4K2C

[5] = tested on: T2, PKAC-alpha
T2 construct: gene PRKACA

[6] = tested on: T3, PKAC-beta
T3 construct: gene PRKACB

[7] = tested on: PKMYT1
[8] = tested on: PKN1
[9] = tested on: PKN2
[10] = tested on: PLK1
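Also: KINOMEscan kinase panel screen.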

SMILES | %Inh [1] [%] | %Inh [2] [%] | %Inh [3] [%] | %Inh [4] [%] | %Inh [5] [%] | %Inh [6] [%] | %Inh [7] [%] | %Inh [8] [%] | %Inh [9] [%] | %Inh [10] [%]
CNC(=O)c1ccccc1Sc1ccc2c(/C=C/c3ccccn3)n[nH]c2c1 | 12 | 0 | 12 | 0 | 0 | 0 | 100 | 0 | 0 | 0
CC(C)N1C(=O)Cc2cc(Nc3ncc(C(F)(F)F)c(NCc4cccc(S(C)(=O)=O)c4)n3)ccc21 | 34 | 0 | 57 | 52 | 0 | 0 | 15 | 24 | 7 | 28
C=CC(=O)Nc1cc2c(Nc3ccc(F)c(Cl)c3)ncnc2cc1OCCCN1CCOCC1 [GW781483] | 18 | 0 | 0 | 27 | 11 | 10 | 20 | 18 | 0 | 0
Cc1cc(C(=O)Nc2ccc(Oc3ccc4nc(NC(=O)C5CC5)cn4n3)cc2)nn1-c1ccccc1 | 3 | 27 | 50 | 22 | 0 | 21 | 0 | 0 | 11 | 0
Cc1ccc2c(-c3ccncc3)c(-c3ccc(F)cc3)nn2c1.Cl [GW461484] | 24 | 24 | 31 | 10 | 18 | 22 | 0 | 0 | 8 | 0
C[C@H]1Oc2cc(cnc2N)-c2c(nn(C)c2C#N)CN(C)C(=O)c2ccc(F)cc21 | 0 | 44 | 0 | 0 | 18 | 0 | 33 | 12 | 0 | 0
Cl.Cl.Nc1nc(-c2ccc3c(N)n[nH]c3c2)cc(N2CCCC(NC(=O)c3ccccc3)C2)n1 (stereo not shown) [GSK2286775] | 56 | 55 | 38 | 25 | 0 | 0 | 5 | 41 | 0 | 0
O=C(NCCNc1ccnc(NCc2ccc(F)cc2)n1)c1cc2ccccc2s1 [GSK1379944] | 0 | 100 | 20 | 12 | 7 | 14 | 74 | 0 | 0 | 0
Cc1cc2cn[nH]c2cc1-c1cccc2c(N)c(C(N)=O)nnc12 | 16 | 0 | 0 | 10 | 1 | 0 | 0 | 0 | 0 | 15
COc1ccc(C[C@@H](CN)NC(=O)c2cc(Br)c(-c3ccnc4[nH]ccc34)s2)cc1.Cl.Cl [GSK1389063] | 46 | 30 | 64 | 59 | 99.7 | 99.7 | 0 | 95.8 | 90 | 0
Cl.Cl.NC[C@H](CC1CCCCC1)NC(=O)c1cc(Br)c(-c2ccnc3[nH]ccc23)s1 [GSK1581427] | 63 | 35 | 89 | 36 | 99.5 | 99.6 | 0 | 31 | 82 | 0
C[C@@H](Oc1cc(-c2cnn(C3CCNCC3)c2)cnc1N)c1c(Cl)ccc(F)c1Cl | 0 | 0 | 79 | 0 | 0 | 0 | 0 | 2 | 0 | 0
C[C@@H]1CCN(C(=O)CC#N)C[C@@H]1N(C)c1ncnc2[nH]ccc12 | 0 | 0 | 0 | 0 | 0 | 0 | 20 | – | – | 0
CC(C)Nc1cc(-c2ccc3c(N)n[nH]c3c2)nc(N)n1 [GSK2221681] | 56 | 28 | 32 | 0 | 0 | 0 | 0 | 29 | 0 | 0
CN(C)CCOc1ccc(-c2cc(-c3c[nH]nc3-c3ccccn3)ccn2)cc1 [GW835314] | 0 | 16 | 26 | 8 | 10 | 0 | 0 | 100 | 3 | 42
CN(C)CC(O)COc1ccc(Nc2nccc(-c3cnn4nc(N5CCOCC5)ccc34)n2)cc1 (stereo not shown) [GW767488] | 37 | 24 | 77 | 82 | 0 | 0 | 9 | 13 | 38 | 37
Cc1occc1-c1nc(N)c(OC[C@@H](N)Cc2c[nH]c3ccccc23)cc1-c1cc2c(C)n[nH]c2cn1 [GSK1660450] | 65 | 42 | 11 | 0 | 99.9 | 99.3 | 24 | 63 | 22 | 57
Cc1ccc(-n2nc(C(C)(C)C)cc2NC(=O)Nc2ccc(OCCN3CCOCC3)c3ccccc23)cc1 [GW839464] | 0 | 37 | 23 | 19 | 0 | 34 | 21 | 100 | 0 | 24
CCn1c(-c2nonc2N)nc2c(C#CC(C)(C)O)nc(OCCN)cc21.Cl.Cl [GSK902056] | 1 | 86 | 9 | 13 | 67 | 81 | 8 | 8 | 0 | 0
Cc1n[nH]c2ccc(-c3cc(OC[C@@H](N)Cc4ccccc4)cnc3-c3ccoc3)cc12.O=C(O)C(F)(F)F.O=C(O)C(F)(F)F [GSK507358] | 0 | 38 | 41 | 31 | 98.9 | 98 | 0 | 33 | 9 | 3
Nc1nc(Nc2ccccc2)cc(-c2ccc3c(N)n[nH]c3c2)n1 [GSK2225749] | 46 | 82 | 38 | 61 | 0 | 0 | 0 | 50 | 0 | 0
O=C(NCCCN1CCOC1=O)c1cnc(NCc2cc(Cl)ccc2Cl)nc1NC1CCCC1 | 0 | 39 | 0 | 7 | 4 | 6 | 27 | 0 | 10 | 0
Cl.Oc1cc(-c2nc(-c3ccccc3)[nH]c2-c2ccncc2)ccc1Cl [SB-386023] | 30 | 0 | 16 | 0 | 5 | 1 | 0 | 0 | 33 | 1
CCN(CC)CCOc1ccc(Nc2ncc3cc(-c4c(Cl)cccc4Cl)c(=O)n(C)c3n2)cc1 [SB-601273] | 72 | 82 | 16 | 90.7 | 26 | 0 | 98.6 | 57 | 6 | 26
Cl.Cl.NC[C@H](Cc1ccc(C(F)(F)F)cc1)NC(=O)c1cc(Br)c(-c2ccnc3[nH]ccc23)s1 [GSK1487252] | 0 | 22 | 39 | 3 | 99.4 | 98.8 | 10 | 12 | 79 | 0
NC(=O)c1cc(-c2ccccc2)cc2c(C3CCNCC3)c[nH]c12 [GSK301362] | 0 | 33 | 14 | 75 | 0 | 11 | 17 | 50 | 0 | 10
CCN(CC)CCCCNc1ncc2cc(-c3c(Cl)cccc3Cl)c(NC(=O)NC(C)(C)C)nc2n1 | 0 | 0 | 0 | 3 | 11 | 0 | 0 | 0 | 4 | 0
